Screens (PubChem)
Most compounds without a hit are left out; they make up all but 0.95% or so of the library.
Fluorescein autfl: fluorescein region autofluorescence; Compound autofluorescence, 480/540 nm, fluorescein-equivalent; active compounds read high; max fluorescein-equivalent concentration, M; 59,000 tested, 0.91% active; AID 593; in the data active means max fluorescein-equivalent concentration above about 10 nM; inconclusive means between about 1.1 nM and that limit
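Fluorescein stocks ranging 3 mM down to 300 nM, plus DMSO blanks, were pinned alongside compounds to build a per-plate standard curve. Buffer: 100 mM Tris, pH 8.0. Incubation 15 min, room temperature; filters 480/540 nm.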
Texas Red fluor: compound fluoresces in the Texas Red spectral region; Compound fluorescence, Texas Red channel, 547/618 nm; active compounds read high; max dye-equivalent concentration, M; 59,000 tested, 0.06% active; AID 587; in the data active means max dye-equivalent concentration above about 10 nM; inconclusive means between about 1.1 nM and that limit
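Dye-equivalent concentrations come from scaling compound signal (ex 547, em 618 nm) to six Texas Red standard concentrations run on every plate, after 15 min room-temperature incubation in pH 8.0 Tris (100 mM).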
Rhodamine fluor: rhodamine region autofluorescence; Rhodamine-region fluorescence, 547/598 nm, Tris buffer; active compounds read high; max dye-equivalent concentration, M; 59,000 tested, 0.05% active; AID 594; in the data active means max dye-equivalent concentration above about 11 nM; inconclusive means between about 1.1 nM and that limit
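Compounds in 100 mM Tris buffer, pH 8.0, were incubated 15 min at room temperature, then read at 547 nm excitation and 598 nm emission. Fluorescence was normalized against a per-plate six-point rhodamine standard curve as dye-equivalent concentration.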
A647 autofl: A647 region autofluorescence; 59,000 tested, under 10 active; Compound fluorescence, A647 channel (570/671 nm), Tris buffer; AID 592; max dye-equivalent concentration, M;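 further: values scaled relative to a standard on each plate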
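Compound fluorescence was measured in 100 mM Tris buffer, pH 8.0, after 15 min at room temperature, using 570 nm excitation and 671 nm emission filters. Signal was normalized to a per-plate Alexa 647 standard curve and expressed as dye-equivalent concentration at each compound concentration.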
A488 autofl: compound autofluorescence in A488 spectral region; compound autofluorescence, A488 spectral region, dye equivalency; Compound Type: qHTS ECL - MLSMR; 59,000 tested, 0.1% active; max dye equivalency, M
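Spectroscopic profiling in the A488 region: compounds in pH 8.0 Tris (100 mM), 15 min RT, CCD imaging with 480 nm excitation and 540 nm emission; responses normalized against A488 dye standards.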
Resorufin autofl: resorufin region autofluorescence | Compound fluorescence, resorufin region 547/598 nm, buffer; active compounds read high | max dye-equivalent concentration, M | 59,000 tested, 0.04% active
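Intrinsic fluorescence profiled in the resorufin window (ex 547 nm, em 598 nm) after 15 min at room temperature in pH 8.0 Tris buffer (100 mM); responses normalized against a six-point resorufin standard series as dye-equivalent concentration.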
The depositor's hits bear a star; i = inactive; ? = inconclusive; ! = not confirmed by another sample. Unless noted, how the calls were made is not given here.

SMILES	Fluorescein autfl	Texas Red fluor	Rhodamine fluor	A647 autofl	A488 autofl	Resorufin autofl
CCCCCCNC(=O)C(C#N)c1nc2ccccc2nc1N1CCOCC1 (centres undefined)	4.12e-07M*	i	i	1.5e-09	3.02e-08M*	i
O=C(O)C1Sc2[nH]c(=O)sc2C2c3cc(Cl)ccc3OC(=O)C12 (centres undefined)	i	i	i	1.71e-08	i	i
Cn1c(=O)c2[nH]c(C3CCCC3)nc2n(C)c1=O	i	i	i	1e-09	i	i
COC(=O)[C@H](CC(C)C)NC(=O)Nc1ccc2c(c1)OCCO2	?	i	i	2.92e-08	i	i
CCOC(=O)N1CC=C2C(C#N)=C(N)C(C#N)(C#N)[C@H](c3ccc(OCC)c(OCC)c3)[C@H]2C1	i	i	i	1e-09	i	i
CCOC(=O)C1CCN(c2nc3ccccc3nc2C(C#N)C(=O)OC(C)COC)CC1 (centres undefined)	?	i	i	1.5e-09	i	i
Cc1ccc(C2C(C#N)=C(N)SC(N)=C2C#N)cc1	2.32e-08M*	i	i	4.6e-08	i	i
CCOC(=O)N1CCC(Nc2nc3ccccc3n3nnnc23)CC1	1.13e-08M*	i	i	4.04e-08	i	i
COc1ccc(/C(O)=C2/C(=O)C(=O)N(CCCN(C)C)C2c2ccco2)cc1Cl (centres undefined)	?	i	i	3.09e-08	i	i
O=C1c2cccc3c(N4CCCCC4)ccc(c23)C(=O)N1c1ccccn1	2.66e-07M*	i	i	2.3e-09	1.34e-08M*	i
c1ccc(CCNc2ncnc3c2nnn3Cc2ccccc2)cc1	1.16e-08M*	i	i	2.6e-09	i	i
O=C(CN1C(=O)c2cccc3cccc1c23)N1CCN(c2ccccc2)CC1	i	i	i	2.9e-09	i	i
CN(C)/C=c1\sc2c(C#N)cc(C(=O)c3ccc(Br)cc3)n2c1=O	8.11e-07M*	i	i	2.5e-08	4.29e-08M*	i
O=C(Cc1cccs1)Nc1ccc(NC(=O)c2ccco2)cc1	i	i	i	2.56e-08	i	i
COC(=O)/C=c1/sc2n(c1=O)CCN=2	i	i	i	1.84e-08	i	i
CCCCN(CCCC)c1nc2ccccc2nc1C(C#N)C(=O)NCCCOC (centres undefined)	5.73e-08M*	i	i	1.62e-08	?	i
CC1=CC(C#N)(C#N)C(C#N)(C#N)C(c2ccccc2)N1 (centres undefined)	9.24e-08M*	3.35e-08M*	2.76e-08M*	1.7e-09	?	2.03e-08M*
CCCn1c(=C(C#N)C#N)s/c(=C2\C=Cc3ccccc3N2CC)c1=O	2.1e-08M*	?	?	9.4e-09	i	?
O=C(NCc1ccc2[nH]c3c(c2c1)CCCC3)N1CCOCC1	1.46e-08M*	i	i	1e-09	i	i
CC(C)(C)c1nnc2sc(SCC(=O)c3cccs3)nn2c1=O	i	?	i	6e-09	i	i
Cc1c(C2Nc3ccccc3NC3=C2C(=O)CC(C)(C)C3)cnn1C (centres undefined)	1.11e-08M*!	i	i	6.8e-09	i	i
COc1ccccc1NC(=O)c1sc2nc(-c3ccco3)ccc2c1N	i	i	i	1e-09	i	i
CCOC(=O)c1cnc(-n2nc(C)cc2C)nc1NC1CCCCC1	?	i	i	4.68e-08	i	i
